Screening results from PubChem.
Many of the other results were omitted from the sample, so hits are more common in it than they were.
EZH2 inh – EZH2/PRC2 methyltransferase inhibitors, primary screen, biochemical, DELFIA time-resolved fluorescence, single point | Histone-lysine N-methyltransferase EZH2 (Homo sapiens), Q15910 | 57,000 tested, 0.35% active | PRC2 H3K27 methylation, DELFIA TRF, 1 h | inhibition, % at 12.5 µM;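 active = mean inhibition of replicates at least 50% and every single replicate also reaching 50%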;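 also: dimethyl H3K27 on biotinylated H3 21-44 peptide detected by antibody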
Each line names hits and unclear results; the compound was inactive in the other large screens.

CCCC(C)n1[nH]c(=O)c2c1NC(=O)CSC2c1cccc([N+](=O)[O-])c1 (configuration not stated)	none
N#CC(O[C@@H]1O[C@H](CO)[C@@H](O)[C@H](O)[C@H]1O)c1ccccc1 (some centres not stated)	EZH2 inh 97
O=C(Cn1cc(C(=O)c2ccccc2)c2ccccc21)NCC1CCCO1 (configuration not stated)	none
CCCCC/C=C\C/C=C\C/C=C\C/C=C\CCCC(=O)NCC(=O)O	none
COc1cc2cc(c1Cl)N(C)C(=O)CC(OC(=O)C(C)C)C1(C)OC1C(C)C1CC(O)(NC(=O)O1)C(OC)/C=C/C=C(/C)C2 (configuration not stated)	none
Cc1ccnc(NC(c2ccccc2[N+](=O)[O-])c2ccc3ccc(C)nc3c2O)c1 (configuration not stated)	none
CC(C)=CCCN1CCC(NC(=O)[C@](O)(c2ccccc2)C2CCCC2)CC1	none
CCCCC/C=C/C/C=C/C/C=C/C/C=C/CCCC(=O)NCCCC(=O)O	EZH2 inh 81
C=CC1CN2CCC1CC2C(OC(=O)c1ccco1)c1ccnc2ccccc12 (configuration not stated)	none
CCCCC/C=C\C/C=C\C/C=C\C/C=C\CCCC(=O)NCCO	none
O=c1ccc2cc(OC3O[C@H](CO)[C@@H](O)[C@H](O)[C@H]3O)c(O)cc2o1 (some centres not stated)	none
Fc1ccc(Sc2c(F)c(F)nc(N3CCNCC3)c2F)cc1	none
CN1Cc2c(ccc3c2OCO3)[C@@H]2[C@H]1c1cc3c(cc1C[C@@H]2O)OCO3	none
CCNC(=S)N1CCN(CC(=O)Nc2ccc(Cl)cc2C(=O)c2ccccc2)CC1	none
CC(CCc1ccc(O)cc1)O[C@@H]1O[C@H](CO[C@H]2OC[C@](O)(CO)[C@H]2O)[C@@H](O)[C@H](O)[C@H]1O (some centres not stated)	EZH2 inh 94
